In the library only some 1.3% were active in any assay of this set; here they are far more common.
ugtP null kill: growth inhibition of ugtP-null S. aureus, primary screen, RN4220 ugtP deletion, OD600; 16 h; growth inhibition, % (no concentration beside the values); 330,000 tested, 0.54% active; AID 1259309, 2017; in the data active = growth inhibition above about 68%;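 also: plate controls were untreated wells for no effect and antibiotic for full effect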
PfHsp40 rescue: rescue of yeast from PfHsp40 toxicity, primary screen, S. cerevisiae, ATP luminescence; growth rescue, % at 12.5 µM; 340,000 tested, 0.68% active; S. cerevisiae expressing PfHsp40, growth rescue; in the data active = growth rescue above about 28%, passing the limit was not always enough;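 also: yeast W303a lacking pdr1 and pdr3 grown in galactose medium; growth measured after three days at 30 °C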
RN4220 kill: growth inhibition of S. aureus RN4220, primary screen, OD600; 16 h; inhibition, % (concentration not given with the values); 330,000 tested, 0.33% active; in the data active = inhibition above about 85%;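 also: plate controls were untreated cells for no effect and reference antibiotic for full effect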
3CLpro inhibitor: SARS-CoV 3CLpro protease inhibitors, primary screen, biochemical, quenched FRET. recombinant SARS-CoV 3CLpro, quenched FRET peptide cleavage. inhibition, % at 6 µM. 290,000 tested, 0.14% active; in the data active = inhibition above about 12%
BJeLR viability: MLPCN primary cell-based screen for lethality selective to Ras in HRASV12 cells; BJeLR (HRASV12) viability, CellTiter-Glo ATP luminescence, 48 h; inhibition, % (no concentration beside the values); 300,000 tested, 0.17% active; AID 1554, 2009; in the data active = inhibition above about 50%
Starred values were filed as active, the others as inactive; ? = inconclusive; / = no result shown.

SMILES | ugtP null kill | PfHsp40 rescue | RN4220 kill | 3CLpro inhibitor | BJeLR viability
O=C(Nc1nc2ccc(SC(F)F)cc2s1)c1ccc(NS(=O)(=O)c2ccc(F)c(F)c2)cc1 | 100* | -2 | 100* | 1 | -11
O=S(=O)(NCCSCc1ccc(Cl)c(Cl)c1)c1ccc2c(c1)OCCO2 | 42 | 42* | -8 | -4 | -5
Cc1ccc(Nc2ccc(-n3ccnc3)nn2)cc1C | -20 | 66* | -10 | -2 | 16
Cc1c2ccncc2c(C)c2c1[nH]c1ccccc12 | 100* | -1 | 98* | -9 | 19
O=C(c1cc2ccccc2o1)N1CCN(c2cccc(Cl)c2)CC1 | 1 | -1 | 2 | 0 | -10
N#Cc1cccc(NS(=O)(=O)c2ccc(S(=O)(=O)N3CCOCC3)cc2)c1 | 5 | 0 | 3 | / | /
COc1cc(CN2CCC(C(=O)N3CCCC(C)C3)CC2)cc(OC)c1O (stereo unspecified) | -1 | 0 | 2 | 8 | 8
CCCCC(=O)NC(c1ccc(C(C)C)cc1)c1ccc2cccnc2c1O (stereo unspecified) | -3 | -3 | 34 | 8 | 54*
O=C(NN=Cc1ccc(O)cc1)c1ccccc1NS(=O)(=O)c1cccs1 | -3 | -1 | 3 | / | /
CNC(=S)N1CCN(c2ccc([N+](=O)[O-])cc2)CC1 | -5 | -1 | 4 | 2 | 7
COc1cc(NC(=O)c2ccc([N+](=O)[O-])o2)ccc1NC(=O)c1cccs1 | 100* | 3 | 100* | 0 | -16
CC(C)CC(NC(=O)C(Cc1ccc(OCc2ccccc2)cc1)NC(=O)OC(C)(C)C)C(N)=O (stereo unspecified) | 0 | 5 | 1 | 0 | 5
Cc1ccc(CN2C(=O)CCC2C(=O)NC(C)C)cc1 (stereo unspecified) | -4 | 78* | 3 | -2 | -6
Cc1ccc(CC(=O)Nc2nc3ccccc3s2)cc1 | -9 | 4 | 0 | 5 | 12
Cc1cc(NC(=O)c2c(F)cccc2Cl)n(-c2nc3ccccc3[nH]2)n1 | -24 | 113* | 7 | 1 | 3
Oc1ccc(N=Nc2c(O)ccc3ccccc23)cc1 | 98* | 5 | 86* | 1 | 2
O=C(Nn1c(COc2ccccc2)nc2ccccc2c1=O)C(Cl)(Cl)Cl | 100* | 0 | 100* | 0 | 7
O=C(COC(=O)c1cc2ccccc2cc1O)c1ccccc1 | -1 | 0 | 1 | -2 | -14
N#Cc1ccccc1NC(=O)COC(=O)c1ccc(S(=O)(=O)N2CCCC2)cc1 | 12 | 0 | 2 | 5 | -2
O=C(CSc1ncccn1)N1CCCc2ccccc21 | 25 | 1 | 11 | 1 | /
C=C1c2cccc(O)c2C(O)=C2C(=O)[C@]3(O)C(O)=C(C(N)=O)C(=O)[C@@H](N(C)C)[C@@H]3[C@@H](O)[C@H]12 | 99* | 10 | 100* | 8 | -3
Cc1ccc(-n2c(C)cc(/C=N/Nc3ccc([N+](=O)[O-])cn3)c2C)cc1 | / | 1 | / | 3 | 4
CC(=O)C1=C(C)NC(SCC(=O)Nc2nc3ccccc3s2)=C(C#N)C1c1ccc(Cl)cc1 (stereo unspecified) | -12 | -1 | -4 | 5 | 6
CC1(C)CC(=O)/C(=C(/O)Cc2ccccc2)C(=NCCc2ccccc2)C1 | / | 1 | / | 4 | -13
O=C(CSc1ccc(-c2ccccn2)nn1)NC1CCCCC1 | 0 | 320* | 5 | 0 | 3
SMILES | ugtP null kill | PfHsp40 rescue | RN4220 kill | 3CLpro inhibitor | BJeLR viability
CON/C=C(\C=Nc1ccc(Cl)cc1Cl)c1ncc(C(F)(F)F)cc1Cl | 18 | -1 | 6 | 1 | -1
O=C(Nc1cccnc1)c1cccc(-c2cc3ccccc3oc2=O)c1 | 1 | -1 | 3 | 5 | -9
N#CCCn1cc(C(=O)O)c(-c2cccc([N+](=O)[O-])c2)n1 | 3 | -1 | 4 | 2 | 5
O=C(NN=Cc1ccccn1)c1c[nH]c2ccccc12 | -5 | / | 6 | / | /
Oc1cccc(C(Nc2nccs2)c2ccc3cccnc3c2O)c1 (stereo unspecified) | 2 | 215* | 9 | 4 | 36
O=C(Cc1ccccc1F)Nc1nc(-c2ccc(F)c(F)c2)cs1 | 15 | 242* | -20 | 2 | -11
Cc1ccccc1C(=O)NNC(=S)NC(=O)c1ccccc1 | 8 | 169* | 33 | -2 | -4
CCC(=O)N1CCN(c2ccc(NC(=O)c3ccc([N+](=O)[O-])o3)cc2Cl)CC1 | 91* | 9 | 99* | 2 | 11
COC(=O)c1c(-c2ccc(OC)cc2)sc2cc(OC)c(OC)cc12 | 9 | 5 | 0 | / | /
Cn1cnc([N+](=O)[O-])c1S(=O)(=O)Oc1cccc2ccccc12 | 91* | ? | 52 | / | /
CN1C(=O)c2ccc(C(=O)NCc3ccccc3)cc2C1=O | 0 | 0 | 4 | 2 | 2
O=C(NNC(=O)C1CCN(S(=O)(=O)c2ccc(Cl)cc2)CC1)c1ccc(Cl)cc1 | -1 | 0 | 2 | 2 | -5
